Rab9 prom act: activators of Rab9 promoter; Huh7 Rab9 promoter-luciferase reporter, luminescence, 24 h; Potency, µM (doses to about 9.22 µM), inactives show at the top dose activation, negative = inhibition, usual class: activators; hit rate 2.8% among 320,000; AID 485297; note: % of control where 0% means no effect; nearly all actives have a fitted effect of over 60% in size
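Huh7 cells stably carrying Rab9 promoter–luciferase reporter, plated 1500 cells/well, compound added after 2 h and incubated 24 h at 37 °C; luciferase luminescence then read after 10 min with detection reagent.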
ELG1 genotoxic: induces genotoxicity in HEK293T cells with luciferase-tagged ELG1. Potency, µM (doses to about 46 µM), inactives show at the highest dose activity change, positive = activation, hits mostly activators. HEK293T ELG1-luciferase reporter, luminescence, 16 h. hit rate 1.3% among 330,000. AID 504466; note: % of control where 0% means no effect; nearly all actives have a fitted effect of over 60% in size
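HEK293T cells expressing luciferase-tagged ELG1 were exposed to compound or DMSO vehicle for 16 hr at 37 °C and 5% CO2. Luciferase activity was then measured with ONE-Glo after 30 min at room temperature.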
NPC1 prom act: activators of NPC1 promoter. Potency, µM (titrated, usually from 9.22 µM), for the others: at the highest dose activation, hits mostly activators. Huh7 NPC1 promoter luciferase reporter, 24 h. hit rate 2.4% among 320,000; note: % of control where 0% means no effect; nearly all actives have a fitted effect of over 60% in size
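Huh7 reporter cells (NPC1 promoter driving luciferase) are dosed with compound for 24 h at 37 °C, 5% CO2; luciferase detection reagent is then added and luminescence measured after 10 min at ambient temperature.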
SMN2 splice enh: enhancers of SMN2 splice variant expression. HEK293 SMN2-luciferase splicing reporter, luminescence, 30-36 h. hit rate 2.8% among 210,000. Potency, µM (doses to about 46.1 µM), for inactives: at the highest dose activity change, positive = activation, hits mostly activators. AID 1458; note: % of control where 0% means no effect; nearly all actives have a fitted effect of over 55% in size
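qHTS luciferase splicing reporter: luminescence rises when SMN2 exon 7 is included in transfected HEK293 cells. Compound exposure lasted 30-36 h at 37C, with 4.5 mM final sodium butyrate as control, followed by a ONE-Glo read.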
ELG1 DNA repair: inhibitors of ELG1-dependent DNA repair in HEK293T cells. HEK293T ELG1-luciferase reporter, luminescence, 16 h; DNA damage induced by 5-fluorouridine. Potency, µM (doses to about 46.1 µM), without a hit: at the highest dose activity change, negative = inhibition, hits mostly inhibitors. hit rate 2.3% among 330,000; note: % is set by controls: 0 for no effect and ±100 for the full control effect; nearly all actives have a fitted effect of over 55% in size
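Step one: seed 2,000 cells per well. Step two: pin-transfer compound or DMSO alongside 5-fluorouridine. Step three: incubate 16 hr, 37 °C, 5% CO2. Step four: add ONE-Glo, wait 30 min, read luminescence.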
FLuc modulator: counter-screen for miR-21 project: firefly luciferase inhibitors or activators; P08659; Potency, µM (highest dose often 57.5 µM), without a hit: at the top dose activity change, negative = inhibition, actives largely listed as inhibitors; purified FLuc, Km substrates, luminescence inhibition; hit rate 6.9% among 360,000;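 note: plate controls were vehicle for no effect and reference inhibitor for full effect; nearly all actives have a fitted effect of over 55% in size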
Target sequence (P08659 whole entry, looked up): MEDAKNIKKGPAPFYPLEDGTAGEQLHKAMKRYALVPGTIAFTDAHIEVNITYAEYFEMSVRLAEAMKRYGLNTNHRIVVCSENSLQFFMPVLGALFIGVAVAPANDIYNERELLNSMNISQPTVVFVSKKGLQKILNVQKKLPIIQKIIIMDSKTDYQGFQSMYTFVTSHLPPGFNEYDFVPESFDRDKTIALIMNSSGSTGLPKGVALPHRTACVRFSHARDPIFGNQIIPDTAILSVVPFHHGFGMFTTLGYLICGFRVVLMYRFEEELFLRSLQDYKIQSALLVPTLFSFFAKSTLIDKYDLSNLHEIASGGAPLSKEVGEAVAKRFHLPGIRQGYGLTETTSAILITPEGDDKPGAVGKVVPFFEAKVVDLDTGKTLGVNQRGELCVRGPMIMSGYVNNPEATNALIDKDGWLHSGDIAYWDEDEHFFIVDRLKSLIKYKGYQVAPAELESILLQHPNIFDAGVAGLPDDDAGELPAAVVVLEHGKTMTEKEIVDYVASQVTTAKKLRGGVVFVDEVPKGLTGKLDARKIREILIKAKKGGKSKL
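Purified P. pyralis luciferase, 10 nM final, with Km-level 10 uM D-luciferin and 10 uM ATP in 50 mM Tris acetate pH 7.5, 10 mM Mg acetate, 0.01% Tween-20, 0.05% BSA; 6-point qHTS titration about 60 µM downward; luminescence read.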
Numbers without * were called inactive; ? = inconclusive; nt = no result given; [ ] = dose if it differs, or a comment. In the library only some 9.4% were active in any assay of this set; here they are far more common. Calls come from the whole dose curve; as a rule, active = well fitted curve in the direction sought with a large enough effect; inconclusive = small, poorly fitted or top-dose-only effect, or another doubt; inactive = no such curve, though single readings can be large; an effect the other way counts as inactive or inconclusive. Potency is the fitted concentration of half-maximal effect.

SMILES	Rab9 prom act	ELG1 genotoxic	NPC1 prom act	SMN2 splice enh	ELG1 DNA repair	FLuc modulator
CCC(C)c1ccccc1OCC(=O)Nc1ccc(S(=O)(=O)Nc2cc(C)on2)cc1 (centres undefined)	nt	nt	nt	8%	nt	?
Cc1cc(C(=O)COC(=O)c2nc3nccc(C)n3n2)c(C)n1CC1CCCO1 (centres undefined)	-6%	2%	8%	-21%	-6%	-16%
CC(O)CN=c1cc(-c2ccccc2)oc2ccc(Cl)cc12 (centres undefined)	?	?	?	17%	?	15µM*
COc1ccc(CCNC(=O)c2ccc3c(c2)N(Cc2ccccc2C)C(=O)c2ccccc2S3)cc1OC	nt	nt	nt	nt	nt	-1%
O=C(CCc1ccccc1)Nc1cccc(NC(=O)CCc2ccccc2)c1	-4%	-10%	-1%	-2%	?	-19%
COc1ccc(-n2nc(C(=O)NCC(=O)NC(C)C)c3ccccc3c2=O)cc1	1%	-4%	2%	nt	-1%	1%
CCOC(=O)c1ccc(OCC(=O)c2ccc(O)cc2O)cc1	22%	?	21%	-2%	?	6.7µM*
c1ccc(-c2cn3nc(-c4ccccc4)cnc3n2)cc1	0.45µM*	?	0.63µM*	2µM*	?	0.21µM*
CCOC(=O)N1CCc2c(sc3c2c(=O)n(CCc2ccccc2)c(=O)n3CC(=O)Nc2ccc(C)cc2)C1	nt	nt	nt	0%	nt	1%
COc1ccc(C(=O)NC(=S)Nc2ccccc2F)cc1	1.4µM*	?	1.8µM*	13µM*	?	2.7µM*
O=C(N/N=C/c1ccc(O)cc1)c1cccc(N/N=C/c2ccc(O)cc2)c1	0.89µM*	?	0.56µM*	nt	?	2.1µM*
COc1ccc(/C=C/c2nc3cc(-c4ccccc4)ccc3o2)cc1O	5%	-1%	1%	-91%	?	9.5µM*
CCOC(=O)C1C(=O)C=C(N2CCOCC2)CC1c1cccc(OC)c1 (centres undefined)	-2%	-1%	-1%	nt	1%	-17%
CCCCOc1cccc(C(=O)Nc2ccc(S(=O)(=O)Nc3cc(C)on3)cc2)c1	-1%	4%	-7%	nt	0%	19µM*
CC(C)NC(=S)N/N=C1\CCCCc2ccccc21	-4%	-1%	-1%	-6%	?	1%
CNc1nc(-c2ccc3c(c2)CCN3C(=O)CC(C)(C)C)c(C)s1	-2%	-5%	-10%	nt	-24%	2%
Clc1ccc2nc(CSc3nnc4ccccn34)cn2c1	1µM*	8.2µM*	0.5µM*	10µM*	?	7.6µM*
COc1ccc(OCc2nc3ccccc3n2C(C)c2ccccc2)cc1 (centres undefined)	nt	nt	nt	-15%	nt	?
Cn1ccnc1SCC(=O)c1cc2ccccc2o1	?	?	?	3%	?	9.5µM*
CS(=O)(=O)Nc1ccc(C2=NN(S(C)(=O)=O)C(c3ccc4c(c3)OCO4)C2)cc1 (centres undefined)	2.5µM*	?	3.2µM*	11µM*	?	9.5µM*
Cc1ccc(/C=N/c2sc3c(c2C#N)CCC3)s1	?	?	?	7.1µM*	?	0.67µM*
COc1ccc(-c2cc3nc(C)n(N)c(=O)c3s2)cc1	0.0032µM*	?	0.079µM*	nt	?	0.076µM*
COC(=O)c1scc(-c2ccc(C)cc2)c1S(=O)(=O)Nc1cc(C)c(Cl)cc1OC	nt	nt	nt	nt	nt	-8%
COc1cccc(CNC(=O)CSc2n[nH]c(-c3ccccc3Cl)n2)c1	nt	nt	nt	nt	nt	-3%
C[C@@H](CNC(N)=O)NC(N)=O	nt	nt	nt	-16%[9.22 µM]	nt	nt
SMILES	Rab9 prom act	ELG1 genotoxic	NPC1 prom act	SMN2 splice enh	ELG1 DNA repair	FLuc modulator
COc1ccccc1NC(=O)CSc1nc2ccccc2c(=O)n1CC1CCCO1 (centres undefined)	5%	1%	-1%	nt	-6%	-1%
O=C(Nc1cccc(C(=O)N2CCN(c3ccc(F)cc3)CC2)c1)c1nsc2ccccc12	nt	nt	nt	nt	nt	0.85µM*
Cc1c(-c2ccccc2)nnn1-c1ccc(F)cc1F	?	?	?	nt	?	21µM*
CCN1C(C(=O)c2ccccc2)=C(OC(=O)COc2ccc(C)cc2)c2ccccc2S1(=O)=O	nt	nt	nt	-20%	nt	-16%
COc1ccc(Br)cc1S(=O)(=O)Nc1cc(-c2cn3ccccc3n2)ccc1C	nt	nt	nt	-3%	nt	?
CSc1ncc(Cl)c(C(=O)N(Cc2ccc(C(C)C)cc2)C2CCS(=O)(=O)C2)n1 (centres undefined)	nt	nt	nt	-6%	nt	-7%
CCOC(=O)c1ccccc1NC(=O)c1ccc2c(Cl)c3c(nc2c1)CCC3	nt	nt	nt	8%	nt	5.4µM*
CCCn1cnc2cc(NCc3cccc(OC)c3O)ccc21	-3%	?	18%	-2%	?	12µM*
Cc1cc(C)cc(NC(=O)CNS(=O)(=O)c2ccc3nc(C)sc3c2)c1	nt	nt	nt	0%	nt	-11%
O=C(Nc1ccc2c(c1)OCO2)c1cc(-c2ccc(O)cc2)on1	?	?	3.5µM*	nt	?	?
CCOC(=O)c1c(N)c2cc([N+](=O)[O-])ccc2n1C	-3%	9%	11%	nt	28%	4%
CC1(C)CC(=O)C=C(c2ccc(-c3ccccc3)cc2)C1	?	?	2.8µM*	nt	?	?
CCc1ccc(NC(=O)Cn2c(-c3cncs3)nc3ccccc32)cc1	nt	nt	nt	-9%	nt	-7%
c1ccc(-c2ccc(-c3ccccn3)s2)nc1	4µM*	?	?	nt	?	1.5µM*
COc1ccccc1/C=C/C(=O)NCC(=O)N/N=C/c1ccccc1	-42%	3%	-1%	-10%	-6%	-14%
Cc1cc(C)n(-c2ccc(C(=O)Nc3ccc(N4CCOCC4)cc3)cc2)n1	9%	-18%	18%	-64%	?	-13%
CCN(CC)c1ccc(C2Nc3cccc4cccc(c34)N2)c(O)c1	?	10%	?	0%	?	17µM*
Cc1ccnc2nc(C(=O)Nc3nc4ccccc4s3)nn12	2.8µM*	?	1µM*	nt	?	11µM*
O=c1nc2c(-c3cccc(Br)c3)n[nH]n2c2ccccc12	3.5µM*	?	?	nt	?	4.8µM*
CCc1cc2c(=O)c(-c3nc4ccccc4n3C)coc2c(CN2CCCCC2C)c1O (centres undefined)	-4%	-7%	-1%	nt	-15%	1%
Cc1ccccc1CCNC(=O)c1cc2cc(S(=O)(=O)N3CCCCC3)ccc2n1C	nt	nt	nt	nt	nt	-5%
CC1=N/C(=C\c2ccc([N+](=O)[O-])cc2)C(=O)N1c1ccc(F)cc1F	-1%	-1%	-4%	nt	11%	7.6µM*
Cc1cc(/C(N)=N/OC(=O)c2ccccc2Cl)no1	0.5µM*	?	1.1µM*	nt	?	1.7µM*
CCOc1ccc(NC(=O)c2cc(S(=O)(=O)N3CCc4ccccc43)ccc2F)cc1	nt	nt	nt	nt	nt	-5%

Screening data: PubChem BioAssay, National Center for Advancing Translational Sciences (NCATS)
